The campaign covered roughly 290,000 compounds. About 2,600 (0.9%) were called active.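 The calls were made as follows: active = inhibition above the mean of all tested compounds plus 3 SD, cutoff set per screening run (cut at about 7.5% in these data); inactive = the rest.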 Many of the other results were omitted from the sample, so actives are more common in it than they were.

Usually inhibition stands for the drop in the measured response relative to a control, in per cent.

In this test the test system is VIM-2 metallo-beta-lactamase (Pseudomonas aeruginosa). As to the kind of experiment: inhibition of VIM-2 nitrocefin hydrolysis – biochemical, epi-absorbance readout, Pseudomonas aeruginosa enzyme, primary screen (AID 1527).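 Also: red hydrolysis product quenches plate fluorescence so inhibitors raise well fluorescence; 0% = enzyme with DMSO and 100% = DMSO without enzyme.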 The conditions noted are these: purified VIM-2, nitrocefin hydrolysis, epi-absorbance fluorescence; at 5.6 µM; active compounds read high.
`O=Cc1c(Nc2ccccc2Cl)nc2ccccn2c1=O`: the inhibition was 0.26% (inactive).

Consider `Cc1ccc(NS(=O)(=O)c2ccc3c(c2)NC(=O)CO3)cc1`, for which the inhibition was -3.86% (inactive).

Turning to `O=C(CCl)NNc1nc(-c2ccccc2)c2cc(Cl)ccc2n1`, the inhibition is -3.67% (inactive).

`C=CCc1ccc(OCCOc2cccc(/C=N/n3cnnc3)c2)c(OC)c1`: the inhibition was 0.81% (inactive).

On to `COc1ccc(-c2ccc(CNCCCN3CCOCC3)o2)cc1Cl`, for which the inhibition is -0.71% (inactive).

As for `COc1ccc(S(=O)(=O)N2CCN(C)CC2)c(C)c1`, the inhibition is 1.39% (inactive).

Take `COc1cccc(NC(=O)C(=O)c2cn(CC(=O)N3CCOCC3)c3ccccc23)c1`: the inhibition was 1.81% (inactive).

In the case of `NS(=O)(=O)c1ccc(NC(=O)COC(=O)c2c3c(nc4ccccc24)/C(=C\c2ccc4c(c2)OCO4)CCC3)cc1`, the inhibition is 23.9% (active).

For the compound `CSc1cccc(NC(=O)CN2C(=O)COc3ccc(S(=O)(=O)N4CCOCC4)cc32)c1`, the inhibition is -1.26% (inactive).

Consider `O=C(NCCCc1ccccc1)C(=O)NCC1OCCN1S(=O)(=O)c1ccccc1` (stereo not given), for which the inhibition is -2.36% (inactive).

As for `Cc1ccc(S(=O)(=O)N(C)C)cc1NC(=O)c1n[nH]c(=O)c2ccccc12`, the inhibition was -0.87% (inactive).

On to `CN(CC(=O)NCc1ccncc1)S(=O)(=O)c1ccc(Br)cc1`, for which the inhibition is -1.28% (inactive).

On to `CC(C)c1cc(NCc2ccccn2)n2c(nc3ccccc32)c1C#N`, for which the inhibition is 3.25% (inactive).

In the case of `COc1ccc(S(=O)(=O)NCC(=O)NCc2cc(=O)n(C)c(=O)n2C)cc1F`, the inhibition is -1.12% (inactive).

`CN(C)/C=C1/C(=O)Nc2ccccc21`: the inhibition was -0.22% (inactive).

Turning to `CCOC(=O)[C@@H]1[C@H]2COc3cc(OC)ccc3[C@H]2N2C(=O)N(c3ccc(F)cc3)C(=O)[C@]12C`, the inhibition is -2.77% (inactive).

Consider `S=c1[nH]nc(COc2ccccc2)n1-c1ccccc1`, for which the inhibition was -1.69% (inactive).

Take `COc1cccc(CN(C)CC2CCCN(CCc3ccc(Cl)cc3)C2)c1OC` (stereo not given): the inhibition was -0.31% (inactive).

With `COc1cccc(N(C(=O)c2snc(C(N)=O)c2N)C(C(=O)NCC2CCCO2)c2c[nH]c3ccccc23)c1` (stereo not given), the inhibition is -0.46% (inactive).

For `CC(C)(C)NC(=O)CSC(=Nc1ccccc1F)NC#N`, the inhibition was -1.17% (inactive).

As for `Cc1ccc2cc(/C=N/Nc3ccc(C(=O)O)cc3)c(Cl)nc2c1`, the inhibition is 1.26% (inactive).

Turning to `O=C(Nc1ccc(N2CCOCC2)c(Cl)c1)c1ccc(S(=O)(=O)N2CCOCC2)cc1`, the inhibition was -1.9% (inactive).

With `CN1CCN(c2cc3c(cc2F)c(=O)c(C(=O)O)cn3CCF)CC1`, the inhibition was -0.28% (inactive).

Turning to `O=C(N/C(=C\c1ccc([N+](=O)[O-])cc1)C(=O)N1CCCCC1)c1ccco1`, the inhibition is -3.79% (inactive).

As for `Cc1cc(NC(=O)c2ccc(F)cc2)ccc1NC(=O)c1ccco1`, the inhibition is -3.06% (inactive).

`CN1CCN(c2nc(Nc3ccc(O)cc3)nc3ccccc23)CC1`: the inhibition was 12.2% (active).

In the case of `C=CCn1c(-c2ccccc2OCC)n[nH]c1=S`, the inhibition was 25.3% (active).

Turning to `O=C(NCC(=O)N1CCN(c2ncc(C(F)(F)F)cc2Cl)CC1)c1ccc(Br)o1`, the inhibition was 0.82% (inactive).

On to `O=C(COc1ccc(-n2cnnn2)cc1)Nc1ccccc1Cl`, for which the inhibition is 0.31% (inactive).

`Fc1ccc(-c2ccc(CNCc3ccccn3)o2)cc1Cl`: the inhibition was 38% (active).

For the compound `CC(C)Oc1ccc(CN2CCC(n3nccc3NC(=O)c3cccnc3)CC2)cc1`, the inhibition is -0.44% (inactive).

As to `Cc1cccc(N2C(=O)c3cccnc3C2=O)c1`, the inhibition was -0.49% (inactive).

With `COc1ccc(C(=O)Nc2nc(-c3ccc(S(=O)(=O)N4CCOCC4)cc3)cs2)cc1`, the inhibition was -4.64% (inactive).

For the compound `COc1ccccc1C(=O)NNC(=O)CCN1C(=O)/C(=C\c2ccccc2)SC1=S`, the inhibition was -3.54% (inactive).

For `CCOC(=O)c1oc2c(CN3CCN(C)CC3)c(O)ccc2c(=O)c1-c1ccc(Br)cc1`, the inhibition is 2.09% (inactive).

As to `CC(=O)Oc1ccc(-c2nc3c(C)cccc3c(=O)o2)cc1`, the inhibition is -0.68% (inactive).

As for `Cc1ccc(SCC(=O)c2cc(C)c(OC(=S)N(C)C)c(C)c2)cc1`, the inhibition is -4.92% (inactive).

Turning to `COc1ccc(C2=NS(=O)(=O)N(C)C(C(=O)N(C)Cc3ccccc3)=C2)cc1`, the inhibition is -0.5% (inactive).

For the compound `CC(=O)c1ccc(-c2ccc(Cn3c(C)nc4cc(N)c(C)nc43)cc2)cc1`, the inhibition was 21.7% (active).

As for `CCn1c(=O)n(CC)c2cc(N3CCCC3)c(NC(=O)c3ccccc3Br)cc21`, the inhibition is 0.64% (inactive).

As to `C=CCOc1cccc(C2NC(=O)c3ccccc3O2)c1` (stereo not given), the inhibition is -2.16% (inactive).

In the case of `COC(=O)c1ccccc1NC(=S)NC(=O)c1ccccc1F`, the inhibition was -1.44% (inactive).

As to `CC(CCc1ccccc1)NC(=O)c1cnc(Cl)c(Cl)c1` (stereo not given), the inhibition is -3.59% (inactive).

As to `COC(=O)c1ccc(-c2noc(CN(Cc3ccccn3)CC3CCCO3)n2)cc1` (stereo not given), the inhibition is 19.8% (active).

As for `COc1ccc(NC(=O)C2CCC(CNS(=O)(=O)c3csc(C(N)=O)c3)CC2)cc1OC` (stereo not given), the inhibition is 1.07% (inactive).

For the compound `N#Cc1c2c(c(-c3ccccc3)[nH]c1=O)CCCC2`, the inhibition is -0.97% (inactive).

Consider `O=C(O)c1ccc2c3c(cccc13)C(=O)N(OS(=O)(=O)c1ccccc1)C2=O`, for which the inhibition was 0.17% (inactive).

In the case of `CCn1c(SCC(=O)Nc2ccc3c(c2)OCCO3)nnc1C(C)C`, the inhibition is -1.97% (inactive).

As to `Cc1ccc2[nH]c(=O)c(CC(=O)O)c(-c3ccccc3)c2c1`, the inhibition is -3.01% (inactive).

`CCN1CCCC1CNC(=O)c1cc2c(=O)n(C)c3ccccc3c2n1C` (stereo not given): the inhibition was 19.9% (active).

On to `CCC1CCCCN1CCCNC(=O)C1CCC(Cn2c(=O)[nH]c3ccccc3c2=O)CC1` (stereo not given), for which the inhibition is -4.77% (inactive).

As for `Fc1ccc(-c2ccc(-c3nn4c(-c5ccco5)nnc4s3)o2)cc1`, the inhibition was -1.72% (inactive).

Regarding `Cc1cccc(N(C)C(=O)c2cc3c(=O)[nH]c4ccc(C)cc4c3s2)c1`, the inhibition is -1.79% (inactive).

On to `O=C(NCCN1CCOCC1)c1cc(-c2cccs2)nc2ccccc12`, for which the inhibition is -0.14% (inactive).

With `C=CCNC(=S)NNC(=O)c1cc(Cl)ccc1OC`, the inhibition was -5.71% (inactive).

Consider `O=C1Nc2cc(C(=O)N3CCC(N4CCCCC4)CC3)ccc2S/C1=C\c1ccccc1`, for which the inhibition was 27.9% (active).

On to `CCOc1ccc2[nH]c(C(=O)N/N=C/c3cccc(OC)c3OC)cc2c1`, for which the inhibition is -0.14% (inactive).

Regarding `Cc1ccc(Oc2ccc3c(c2)C(=O)N(c2cccc4cccnc24)C3=O)cc1`, the inhibition is 30.9% (active).

Consider `CCC(NC(=O)c1cc(COc2ccc(F)c(F)c2)on1)c1ccncc1` (stereo not given), for which the inhibition is 1.14% (inactive).

As for `COC(=O)CN1C(=O)[C@H]2[C@@H](C3CC3)N3C(=O)CN(Cc4ccc(-c5ccccc5)cc4)C(=O)[C@@]3(Cc3ccccc3)[C@H]2C1=O`, the inhibition is -2.72% (inactive).

For `Cc1c(OC(C)C(=O)NCC2CCC(C(=O)O)CC2)ccc2c1oc(=O)c1ccccc12` (stereo not given), the inhibition was 10.8% (active).

For `COc1ccc(CCNc2nc3ccc(C)cc3n3cnnc23)cc1OC`, the inhibition was 0.51% (inactive).

`COCCCn1c(SCC(=O)NC2CCCC2)nnc1-c1ccccc1`: the inhibition is -3.05% (inactive).

Consider `O=C(CSc1ccc(-c2ccco2)nn1)Nc1cccc(F)c1`, for which the inhibition is -1.64% (inactive).

Consider `CC(=O)c1ccc2c(ccc3ccccc32)c1`, for which the inhibition is -0.35% (inactive).

As for `CCN(CC)CCOc1ccc2c(c1)C(=NNC(=O)c1ccccn1)c1cc(OCCN(CC)CC)ccc1-2`, the inhibition is 29.9% (active).

`Cc1cccn2cc(-c3cccc(S(=O)(=O)N4CCCCC4)c3)nc12`: the inhibition was -0.51% (inactive).

For the compound `Cc1cccc2c(=O)n3c(nc12)CCCCC3`, the inhibition is -3.47% (inactive).

On to `COCCCNC(=O)[C@H]1N2C(=O)c3ccccc3C2SC1(C)C` (stereo not given in full), for which the inhibition was 0.11% (inactive).

For the compound `CCCCn1c(-c2cccc(C)c2)nc2cc3[nH]c(=O)c(C(C)C)nc3cc21`, the inhibition was -2.3% (inactive).

`COc1ccc(CCn2c(=N)c(C(=O)NCc3ccco3)cc3c(=O)n4cccc(C)c4nc32)cc1`: the inhibition was -1.42% (inactive).

In the case of `Clc1ccc2nc(-c3ccccc3)nc(C(Cl)Cl)c2c1`, the inhibition is -4.99% (inactive).

For the compound `CCN(CC)CCCNC(=O)COc1ccc2oc3c(c2c1)CCCC3`, the inhibition was -0.12% (inactive).

`Cc1cccn2c(=O)c3cc(C(=O)NC4CCCCC4)sc3nc12`: the inhibition was 8.99% (active).

As for `C[C@@H](Nc1nc(-c2ccccc2)nc2c1oc1ccccc12)C(=O)O`, the inhibition is -1.13% (inactive).

As to `CCN(CC)c1ccc(NC(=O)CCc2nnc3ccc(N4CCCCC4)nn23)c(C)c1`, the inhibition was -1.16% (inactive).

Take `COCCNc1cc(NCCOC)c([N+](=O)[O-])cc1[N+](=O)[O-]`: the inhibition is -3.48% (inactive).

On to `COc1cccc(CNC(=O)Cn2c(=O)oc3cc(S(=O)(=O)N4CCCCC4)ccc32)c1`, for which the inhibition is -0.65% (inactive).

As for `Nc1cccc2c1C(=O)N(Cc1nnc(-c3ccccc3Br)o1)C2=O`, the inhibition was 13.6% (active).

In the case of `COC(=O)c1ccc(NC(=O)CSc2nnc(C3CC3)n2C)cc1`, the inhibition is -2.19% (inactive).

Turning to `O=C(NC1CC1)c1ccc2c(c1)NC(=O)c1ccccc1S2`, the inhibition is 1.27% (inactive).

With `O=C(NCCCN1CCOCC1)c1cc2c(s1)CCC2`, the inhibition is -5.51% (inactive).

For `CCOc1ccccc1NC(=S)N1CCN(c2cccc(C)c2C)CC1`, the inhibition was -0.35% (inactive).

On to `COCCCNC(=S)NNC(=O)C(O)(c1ccccc1)c1ccccc1`, for which the inhibition was 2.9% (inactive).

For `CCN1CCN(C(=O)Cn2nc(C)n3c(cc4c(OC)cccc43)c2=O)CC1`, the inhibition is 28.3% (active).

As to `Cc1ccc(C2CCN(C(=S)Nc3cccc(Cl)c3)C2)cc1` (stereo not given), the inhibition is -1.21% (inactive).

Turning to `CCOc1cccc(-c2nn3c(-c4ccccn4)nnc3s2)c1`, the inhibition was 1.31% (inactive).

Turning to `CCOc1c(Br)cc(/C=C2\C(=O)N(CCC#N)N=C2C)cc1OC`, the inhibition is 0.69% (inactive).

With `COc1ccc(CNC(=O)c2cc(C(=O)C3CC3)c[nH]2)cc1`, the inhibition is -2.31% (inactive).

As to `c1ccc(-c2cc(-c3ccccc3)[nH]n2)cc1`, the inhibition is -2.1% (inactive).

In the case of `COc1cc(NS(=O)(=O)c2ccc(NC(=O)c3ccc([N+](=O)[O-])cc3)cc2)ncn1`, the inhibition was -1.86% (inactive).

`COc1ccc(Cc2nnc(NC(=O)Cc3cccs3)s2)cc1`: the inhibition was -3.71% (inactive).

Take `O=C(N/N=C/c1cccc([N+](=O)[O-])c1)C1CC(=O)N(c2ccc(Br)cc2)C1` (stereo not given): the inhibition was -1.97% (inactive).

As to `CCN1CCN(c2ccc(NC(=O)c3cnccn3)cc2)CC1`, the inhibition was 11.1% (active).

Regarding `CNc1nc2c(C)cccn2c(=O)c1C=Nc1ccc(OC)cc1`, the inhibition is 4.33% (inactive).

Values taken from PubChem BioAssay AID1527 (The Scripps Research Institute Molecular Screening Center, 2009).
